SMILES strings stand for the structures.

The experiment relates to HL-1. The experiment in a line: protection of cardiomyocytes from stress damage, SAR follow-up, cell-based, panel, H9c2 and HL-1, ATP luminescence, set 2 (AID 651871).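 Also: cells exposed to stressor for 2 h before ATP readout; reference of the scale not given here.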 Conditions: H9c2/HL-1 cardiomyocytes, 2-deoxyglucose stress, with 2-deoxyglucose, run 8, at 79 µM (top of the series).
In the case of `COc1ccc2c(c1OC)C(=O)N1c3ccccc3C(=O)N(Cc3cccc(Cl)c3Cl)C21` (stereo not drawn), the activity (protection/inhibition) is -9.25%.
With `COc1ccc2nc(-c3cc(OC)c(OC)c(OC)c3)cc(C(=O)NCC(=O)Nc3ccc(C(C)=O)cc3)c2c1` the figure was 97.2%; with `CCOC(=O)c1cccc(NC(=O)CNC(=O)c2cc(-c3cc(OC)c(OC)c(OC)c3)nc3ccccc23)c1`, 74.3%.

The record behind these values is PubChem BioAssay AID651871 (Sanford-Burnham Center for Chemical Genomics, 2012).
